Biological target: OTP
Assay: pooled miR-30 sensor sort-seq; sequence = guide strand
Conditions: shRNA

| Sequence | sensor-assay potency score (higher = more potent) |
| --- | --- |
| TTCCTCGTCACATGACTGCTTT | -0.353 |
| TTATCTACACAAAACATCCTAT | -0.185 |
| TTTATCTACACAAAACATCCTA | 0.114 |
| TTTCTCTGTACAAAGTTGCAGG | -0.634 |
| AACATATCACAAATTGACCAGT | -0.538 |
| TTGACCAGTATGTAACAAGAAT | -1.1 |
| TTAAGTTAAAACATATCACAAA | -1.23 |
| TTCTACACTCTCACACAGTTGT | 0.376 |
| TGTCCCTTGAACACGTCCGTGT | -0.222 |
| TTACAAAAGAAAATTTTGCTTA | -0.204 |

Biological target: OXGR1
Assay: as above
Conditions: shRNA

| Sequence | sensor-assay potency score (higher = more potent) |
| --- | --- |
| TTGAAATGGAAGCTGAAGCGGA | 0.195 |
| TTCAGCATAATGATGGTGCTGC | 0.6 |
| TAATTTTCTTTGCTTGCTCAAG | -1.24 |
| TTGAGTTCATCCGAACTGGTGA | 0.378 |
| TTACTTTGCATCTCACTGTTGA | 0.106 |
| TACAGGTTGAAATGGAAGCTGA | -0.61 |
| AATAGTATTGAGTTCATCCGAA | -0.145 |
| TACAACTGCACATCGAGTTTTG | -0.712 |
| TGAATGATCACACAGTAGCGGA | -1.12 |
| TAATAGTATTGAGTTCATCCGA | -0.637 |
| TTTCTTTGCTTGCTCAAGGTTC | -0.282 |
| TTGCATCTCACTGTTGAGCAGA | -0.0433 |

Biological target: OXSR1
Assay: as above
Conditions: shRNA

| Sequence | sensor-assay potency score (higher = more potent) |
| --- | --- |
| TTCATCATCACTCCACTCCCAG | -0.375 |
| TTGAAGAAATTCTTTATTCTTT | -0.617 |
| TATTGATTCTTTCACTCGGGGA | -0.811 |
| TTTCTTTATCTTGAACACCAGT | -0.815 |
| TAATCTTAGTACTAGACTGATT | -1.17 |
| TATCTGAGCCTTCGACACCAGA | -1.2 |
| TTTGATTGCCACTTTCTCCTTT | 0.477 |
| TCTTGGTTTCTTGTGAACCTGA | -0.403 |
| TTAATCTTAGTACTAGACTGAT | -0.309 |
| TTTACTAACGGAACTCTGGGGA | 0.644 |
| TTTCTTGTGAACCTGATCCTGA | 0.134 |
| TTGTCTGTAAAAACAATCCAAA | -1.04 |

Biological target: P2RX3
Assay: as above
Conditions: shRNA

| Sequence | sensor-assay potency score (higher = more potent) |
| --- | --- |
| TTCACCTTGGTTACCACCGAGG | -0.997 |
| TATACCAGCACGTCGAAGCGGA | -0.313 |
| TTGAGCAGGATGATGTCACAGA | 0.136 |
| TTGTCCAAGTCGCACACCCAGC | -1.44 |
| TTGATGATCCCGATGGTCCAGC | -0.677 |
| TTCCACTGTGTCCACCTCCGTG | -1.06 |

Reference: the OligoGym collection
